# Sampled rows, rich in hits. Any-hit rate of the full collection: about 8.8%.
# HPGD inh – qHTS Assay for Inhibitors of HPGD (15-Hydroxyprostaglandin Dehydrogenase). 15-hydroxyprostaglandin dehydrogenase [NAD(+)] (Homo sapiens), P15428. purified HPGD, NADH fluorescence kinetic, PGE2 substrate. Potency, µM, for inactives: at the top dose activity change, negative = inhibition, actives largely listed as inhibitors. 150,000 tested, 4.3% active. AID 894, 2007; also: % is scaled to controls: 0 for no effect and ±100 for the full control effect
# Target sequence (P15428 whole entry, looked up): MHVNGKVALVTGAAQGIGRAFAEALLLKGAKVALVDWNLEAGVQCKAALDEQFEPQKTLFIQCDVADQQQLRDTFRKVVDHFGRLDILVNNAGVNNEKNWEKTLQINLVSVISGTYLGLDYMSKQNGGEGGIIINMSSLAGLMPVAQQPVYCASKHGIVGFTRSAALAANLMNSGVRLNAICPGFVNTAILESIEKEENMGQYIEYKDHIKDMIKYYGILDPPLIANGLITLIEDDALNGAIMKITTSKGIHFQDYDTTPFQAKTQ
#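 NADH formation kinetics: reaction with 30 uM PGE2 and 1 mM NAD+ (final), 20 nM enzyme, Tris-HCl pH 8 with Tween 20, after 15 min compound preincubation at room temperature. Fluorescence change, last versus first of five reads.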
# LMNA splice mod – qHTS Assay for Modulators of Lamin A Splicing | 200,000 tested, 0.01% active | Potency, µM (titrated, usually from 46.1 µM), without a hit: top-dose ratio change, negative = inhibition, most hits filed as inhibitors | AID 1487, 2009 | HeLa LMNA splicing GFP/RFP minigene ratio, 48 h; active = well fitted inhibition curve with a large enough effect in the signal ratio, with a control signal flat, not every such curve was filed as active; inconclusive = small, poorly fitted or top-dose-only effect, or effect the other way, or a change in a side signal; the % refers to the signal ratio; also: % is scaled to controls: 0 for no effect and ±100 for the full control effect
#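 S3 HeLa cells stably expressing lamin A-EGFP splicing minigene plus DsRed2, 600 cells/well, 48 h compound exposure at 37C. Laser-scanning cytometry; analysed as GFP (500-530 nm)/RFP (575-640 nm) total intensity ratio; 0.5% DMSO vehicle.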
# ALDH1A1 block – qHTS Assay for Inhibitors of Aldehyde Dehydrogenase 1 (ALDH1A1). Aldehyde dehydrogenase 1A1 (Homo sapiens), P00352. Purified ALDH1A1, NADH fluorescence, propionaldehyde substrate. Potency, µM (highest dose often 75.3 µM), for inactives: top-dose activity, negative = inhibition, most hits filed as inhibitors. 220,000 tested, 7.3% active. AID 1030, 2008;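 also: plate controls were no enzyme wells and a reference inhibitor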
# Target sequence (P00352 whole entry, looked up): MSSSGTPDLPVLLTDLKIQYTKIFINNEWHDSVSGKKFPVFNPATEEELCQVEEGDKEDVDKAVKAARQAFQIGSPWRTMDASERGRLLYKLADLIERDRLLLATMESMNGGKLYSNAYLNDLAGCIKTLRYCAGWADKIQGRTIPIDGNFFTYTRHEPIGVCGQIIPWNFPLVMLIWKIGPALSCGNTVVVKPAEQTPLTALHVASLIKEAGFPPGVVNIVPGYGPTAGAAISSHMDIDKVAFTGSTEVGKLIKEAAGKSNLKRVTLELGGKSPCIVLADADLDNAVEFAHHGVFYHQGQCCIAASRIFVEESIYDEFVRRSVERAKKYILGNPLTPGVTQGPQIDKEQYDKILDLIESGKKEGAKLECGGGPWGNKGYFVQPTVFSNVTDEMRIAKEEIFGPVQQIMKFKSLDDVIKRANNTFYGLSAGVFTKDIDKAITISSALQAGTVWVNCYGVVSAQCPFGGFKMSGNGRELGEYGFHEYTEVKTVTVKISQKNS
# HTT ATP protect – qHTS Multiplex Assay to Identify Dual Action Probes in a Cell Model of Huntington: Cytoprotection (ATP); PC12 HTT-Q103 induced, cytoprotection, ATP luminescence, 40 h; Potency, µM (highest dose often 56.4 µM), inactives show cytoprotection (ATP increase), hits mostly activators; 230,000 tested, 0.14% active; active = well fitted curve in the direction sought with a large enough effect; inconclusive = small, poorly fitted or top-dose-only effect, or another doubt; inactive = no such curve, though single readings can be large; an effect the other way counts as inactive or inconclusive; also: % of control where 0% means no effect; nearly all actives have a fitted effect of over 45% in size
#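 PC12 cells stably carrying ecdysone-inducible Htt exon 1 (Q103)–GFP were induced with 100 nM tebufenozide (final) alongside library compounds in a dose series. Cytoprotection was scored as retained ATP by ATPlite luminescence.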
# HTT aggregate – qHTS Multiplex Assay to Identify Dual Action Probes in a Cell Model of Huntington: Aggregate Formation (GFP). PC12 HttQ103-GFP aggregates, Acumen cytometry, 40 h. 220,000 tested, 1.1% active. AID 1688, 2009. Potency, µM (series often up to 46.1 µM), for inactives: top-dose activity change, negative = inhibition, actives largely listed as inhibitors; active = well fitted curve in the direction sought with a large enough effect; inconclusive = small, poorly fitted or top-dose-only effect, or another doubt; inactive = no such curve, though single readings can be large; an effect the other way counts as inactive or inconclusive; also: % is scaled to controls: 0 for no effect and ±100 for the full control effect; nearly all actives have a fitted effect of over 60% in size
#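 PC12 cells stably carrying ecdysone-inducible HTT exon 1 Q103–GFP were induced with tebufenozide (100 nM final) and treated with library compounds in titration. GFP aggregates in lysates were counted by laser scanning cytometry.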
# Active calls of the source: *; ? = inconclusive; · = no result given; [ ] = another dose, or the depositor's remark. Unless noted, calls follow the shape of the dose curve; as a rule, active = well fitted inhibition curve with a large enough effect (not every such curve was filed as active); inconclusive = small, poorly fitted or top-dose-only effect, or another doubt; inactive = no such curve, though single readings can be large or run the other way. Potency is read from the fitted curve at half-maximal effect.
SMILES,HPGD inh,LMNA splice mod,ALDH1A1 block,HTT ATP protect,HTT aggregate
CCN1CCN(CC(=O)c2cc(Cl)ccc2Cl)CC1,·,?,14µM*,-16%,2%
O=[N+]([O-])c1cccc(/C=C2\CCC(/C=N/Nc3ccc4ccccc4n3)=C2N2CCOCC2)c1,-11%,-15%,?,23%[10 µM],12%
NNC(=O)CNS(=O)(=O)c1ccc([N+](=O)[O-])cc1,·,·,?,-42%,17%
Cc1nc2sc3c(c2c(=O)n1NC(=O)CCBr)CCCC3,·,·,14µM*,12%[10 µM],8%[9.22 µM]
CC(=O)c1cc(-c2ccccc2)n(CC(=O)Nc2ccc(C)cc2C)c1C,·,-3%[46 µM],·,·,·
COc1ccc(CNC(=O)C(OC(=O)c2ccco2)c2ccc(OC)cc2)cc1 (configuration not stated),-16%,-10%,6.3µM*,-2%[1.9 µM],-11%
CCOc1ccc(C(=O)NCCC2=CCCCC2)cc1OCC,·,-5%[46 µM],25µM*,-28%,6%
O=C(Nc1ccc(N2CCN(C(=O)c3ccccc3)CC2)c(Cl)c1)c1ccco1,-9%,?,?,-22%,22µM*
CCOC(=O)c1c(NC(=O)CN(C)C)sc(C(=O)N(CC)CC)c1C,1%,5%[0.0737 µM],?,0%,-7%
COc1ccc(NC(=S)Nc2cc(-c3ccccc3)[nH]n2)cc1Cl,-29%,?,10µM*,4%[10 µM],3%
CCOC(=O)c1nnsc1N,·,·,·,1%[10 µM],-8%[9.22 µM]
N=c1ccn(Cc2ccc(Cl)cc2Cl)cc1,-9%,?,15%,-39%,7.1µM*
COc1ccccc1C(=O)NC(=S)Nc1cc(C(=O)O)ccc1C,·,·,14µM*,-42%,-14%
N#Cc1ccccc1NC(=S)Nc1ccc(F)cc1,·,?,-1%,36%[10 µM],21%[9.22 µM]
C=CCc1ccccc1OCC(O)CN1CCN(C(=O)OCC)CC1 (configuration not stated),-16%,?,20µM*,-8%,24%
NC(=O)c1ccc[n+]([C@@H]2OC(COP(=O)([O-])OP(=O)(O)OCC3OC(n4cnc5c(N)ncnc54)C(OP(=O)(O)O)C3O)C(O)C2O)c1 (some centres not stated),-3%,·,?,28%,·
CN(C)c1ccc(-c2nc(-c3cc4cc(Cl)ccc4oc3=O)cs2)cc1,·,1%[46 µM],·,·,·
COc1ccccc1CNC(=O)C1=CCN(S(=O)(=O)c2ccc(C)cc2)CC1,·,·,·,0%[10 µM],2%[9.22 µM]
Fc1ccc(NC(=S)N2N=CCC2c2ccccc2)cc1 (configuration not stated),-13%,21%,7.1µM*,-24%,1%
CCOC(=O)N1CCC(Nc2nc3ccccc3nc2NS(=O)(=O)c2ccc(Cl)cc2)CC1,-4%,4%,-13%,-8%[0.074 µM],11µM*
O=C(Nc1ccccn1)C(NS(=O)(=O)c1cccc2nsnc12)c1ccccc1 (configuration not stated),32µM*,18%,?,-47%[10 µM],?
COC(=O)[C@@]1(Cc2ccc(F)cc2)[C@H]2c3cc(C(=O)N4CCCC4)n(Cc4ccc(C(F)(F)F)nc4)c3C[C@H]2CN1C(=O)c1ccccc1,-18%,?,3%,10µM*,-11%
CCN(C(=O)CSc1nnc(Nc2ccccc2)s1)C1CCS(=O)(=O)C1 (configuration not stated),·,14%[46 µM],0%,-77%,-2%
O=[N+]([O-])C(=C1Nc2ccccc2N1)/C(Cl)=C(/Cl)Br,-7%,4%,24µM*,·,11%
O=C(O)c1ccccc1-c1ccc(/C=c2\sc3nc4cc(Br)cnc4n3c2=O)o1,32µM*,-1%,22µM*,-4%,1%
SMILES,HPGD inh,LMNA splice mod,ALDH1A1 block,HTT ATP protect,HTT aggregate
CCOc1ccc(-c2ccc(SCC(=O)N3CCN(c4ccccc4)CC3)nn2)cc1,-4%,-2%,18µM*,-8%[10 µM],13%
CS(=O)(=O)Nc1c(O)ccc2c1CCCC2C1=NCCN1 (configuration not stated),·,·,2%,7%,·
Cc1c(C(=O)N2CCCCCC2)nnn1-c1nonc1N,32µM*,-4%,11µM*,2%,-5%
Cc1ccc(S(=O)OCC(=O)Nc2cc(Cl)ccc2N2CCOCC2)cc1 (configuration not stated),·,22%[46 µM],?,4%[10 µM],3%
COc1ccc(S(=O)(=O)NCC(c2cccnc2)N2CCN(c3ccccc3OC)CC2)cc1C (configuration not stated),-9%,-3%,?,-32%,-2%
COc1cc(/C=C(\NC(C)=O)C(=O)Nc2ccc(NC(C)=O)cc2)ccc1OC(C)=O,-12%,-10%,0.25µM*,·,11%
O=C(NCC(c1cccnc1)N1CCc2ccccc21)c1cccc(F)c1 (configuration not stated),·,8%[46 µM],·,·,·
Cc1ccc(C)c(N(Cc2cc3ccc(C)cc3[nH]c2=O)C(=O)c2ccco2)c1,·,·,·,0%[10 µM],10%[9.22 µM]
O=C(CCl)c1ccc(Cc2ncc(C(F)(F)F)cc2Cl)s1,-22%,-4%,0.71µM*,-21%,-6%
O=[N+]([O-])c1cc(F)c(N2CCOCC2)cc1N1CCCCC1,-4%,13%,14µM*,-10%,-7%
CCCC(=O)Nc1nnc(SCC(=O)N2CCN(c3ccccc3)CC2)s1,·,·,·,4%[10 µM],-19%[9.22 µM]
CCC(=O)OC1=CN(Cc2ccccc2)S(=O)(=O)c2ccccc21,·,-8%[46 µM],·,·,·
COCCn1nnnc1CN(CCc1ccccc1)Cc1cc2ccc(C)cc2[nH]c1=O,-4%,2%,4.5µM*,-14%[10 µM],32%
CC(=O)N1CCOc2cc(S(=O)(=O)NCc3ccccc3Cl)c(C)cc21,·,0%[46 µM],·,·,·
CC(C)(C)c1ccc2c(c1)C(=O)c1ccccc1C2=O,·,-5%,?,0%[10 µM],-24%
S=c1[nH]nc(-c2ccc(Cl)cc2)n1Cc1ccccc1,?,6%,11µM*,-7%[10 µM],-17%
CCCCn1c(SCC(=O)Nc2cccc(OC)c2)nc2ccsc2c1=O,·,11%[46 µM],·,·,·
O=C(COC(=O)c1cccs1)c1ccc2c(c1)OCCO2,16µM*,4%,18µM*,-8%,10%[9.22 µM]
CC(C)C[C@@H](CC(=O)N[C@@H](CCC(=O)O)CC(=O)O)NC(=O)[C@@H]1CCCC[C@H]1NC(=O)C[C@@H](NC(=O)C[C@H](CO)NC(=O)[C@@H]1CNCC[C@H]1N)C(C)C,-7%,·,0%,-11%,·
CCOC(=O)c1cnc2sc3c(n2c1=O)CCCC3,?,?,?,-12%[10 µM],8.9µM*
Cc1sc2ncnc(NCCc3ccc(S(N)(=O)=O)cc3)c2c1C,-14%,?,29%,-11%,0.71µM*
CNc1nc(-c2ccccc2C)nc2ccccc12,·,-9%,8%,-5%,·

# High-throughput results as filed in PubChem BioAssay.
